Test results taken from PubChem BioAssay (NCI).
Compounds without any hit were thinned out: in the full panel of roughly 83,000, 20% have a hit.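 Percent growth is the endpoint: 0 to 100 indicates growth inhibition (40 means 60% inhibition), 0 means no net growth, and negative values indicate cell death.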 A number with no mark means an inactive call. Activity calls are given as the source filed them.

The compounds below were run on BT-549 breast (assay: NCI-60 one-dose screen, 48 h (100 = growth as untreated, 0 = no growth, -100 = all killed)). Settings: 10 µM unless noted.
Method: Growth inhibition of the BT-549 human tumor cell line is measured as a screen for anti-cancer activity. Cells are grown in 96 well plates and exposed to the test compound for 48 hours. Compounds are tested at a single concentration, which is 10^-5 M for most compounds. The reported endpoint is percent growth (GI% or GIPRCNT), where numbers from 0 - 100% represent growth inhibition, and numbers from -100% - 0 represent cell death. For example, a value of 40 represents 60% growth inhibition. A value of 0 means no net growth occurred over the course of the experiment. A value of -40 indicates 40% of cells at the beginning of the experiment died by the end of the experiment. A value of -100 means all cells are dead at the end of the experiment.
NCI-60 Human Tumor Cell Lines Screen was performed using the standard one-dose NCI protocol, which is described in more detail at https://dtp.cancer.gov/discovery_development/nci-60/default.htm.
Compounds with GIPRCNT values below 10 were considered active. Activity score was based on GIPRCNT using the following formula: […]
Score is 0 for GIPRCNT values of 100 or above, 50 for GIPRCNT values of 0, and 100 for GIPRCNT values of -100.

| Structure (SMILES) | growth |
| --- | --- |
| CC(=O)c1ccc(-n2cc(CN3CCN(c4cc5c(cc4F)c(=O)c(C(=O)O)cn5C4CC4)CC3)nn2)cc1 | 102% |
| Nc1ccc(Br)cc1C(F)(F)F | 107% |
| Cc1ccc2c(c1)=C/C(=C\c1cc(-c3ccccc3)[nH]c1O)C(=O)N=2 | 29.9% |
| O=S(=O)(NCCNc1nccc(-c2c(-c3ccc(F)c(O)c3)nc3sccn23)n1)c1ccc(Cl)cc1 | 29.9% |
| Nc1ncnc2c1N=C(c1ccc(F)cc1)CC(c1cccc(Nc3ccnc4cc(Cl)ccc34)c1)N2 (stereo not given) | 99.9% |
| CCCCNC(=O)c1ccc2c(c1)nc(-c1ccccc1)n2C1CCCCC1 | 99.7% |
| N#Cc1c(-c2ccc(Cl)cc2)nc(NN=Cc2ccc[nH]2)nc1N1CCOCC1 | 16.9% |
| Cc1ccc(Cc2cnc(NC(=O)/C=C/c3ccc(C)o3)s2)cc1 | 72.3% |
| CC(C)NS(=O)(=O)/N=C1\NC(=O)NC1=C(Cl)Cl | 104% |
| Nc1cccc(-c2ccc(COc3ccc(CC4SC(=O)NC4=O)cc3)cc2)c1 (stereo not given) | 58.7% |
| Cc1ccc(-c2nc(SCC(=O)N3CCN(c4cc5c(cc4F)c(=O)c(C(=O)O)cn5C4CC4)CC3)nc(Cl)c2C#N)cc1 | 103% |
| c1ccc(Cn2cc3c(c2-c2ccccc2)CCc2cnoc2-3)cc1 | 64.1% |
| O=C(NNc1nc2cc(F)ccc2n2c(CN3CCOCC3)ccc12)c1ccccc1 | 25.7% |
| COc1ccc(/C=N/Nc2c3ccccc3nc3ccccc23)cc1 | 92.2% |
| Cc1ccc(NC(=O)c2sc3nc(C)c(C(O)c4ccccc4)cc3c2N)cc1 (stereo not given) | 61.6% |
| CCOC(=O)c1nnn(Cc2cc(=O)oc3ccc(O)cc23)c1C | 110% |
| O=C1/C(=C/c2ccc(Cl)cc2)CN(C(=O)C(Cl)Cl)C/C1=C\c1ccc(Cl)cc1 | -82.6% (active) |
| COc1ccc(/C=C(/C(=O)N2CCNCC2)c2cc(OC)c(OC)c(OC)c2)cc1O | 58.5% |
| Nc1cc(C(=O)O)cc(-n2c(O)c(C=C3N=c4ccccc4=N3)sc2=S)c1 | 103% |
| COc1ccc(-c2cc(-c3cccnc3)nc3sc4c(N)c(C(C)=O)c(-c5ccccc5)nc4c23)cc1OC | 34.9% |

| Structure (SMILES) | growth |
| --- | --- |
| CN(C)c1ccc(/C=C2\C=C(c3nc4ccccc4s3)OC2=O)cc1 | 110% |
| COc1cc2ncnc(Nc3ccc(S(=O)(=O)Nc4nccs4)cc3)c2cc1OCCCN1CCCC1 | 105% |
| COC(=O)/C=C1/SC(=Nc2ccc(F)cc2)N(CCc2c[nH]c3ccc(O)cc23)C1=O | 8.93% (active) |
| Clc1ccc(-c2cc(-c3ccccc3)nc(N3CCN(CCCNc4ccnc5cc(Cl)ccc45)CC3)n2)cc1 | 100% |
| Cn1cc(-c2nc3c(F)cc4[nH]ncc4c3c3c2CCCC3)c(C(F)(F)F)n1 | 4.21% (active) |
| COc1ccccc1S(=O)(=O)Nc1ccc2c3c(cc(CCC(=O)NCCCCNc4cccc5c4C(=O)N(C4CCC(=O)NC4=O)C5=O)cc13)C(=O)N2C (stereo not given) | -10.9% (active) |
| Fc1ccc(/C=C/[C@@H]2C[C@@H](F)CCO2)cc1 | 100% |
| COCCn1cc(-c2nc(-c3c[nH]c4ncccc34)cs2)c2ccccc21 | 43.2% |
| Cc1[nH]n(-c2cccc(Cl)c2)c(=O)c1/C=C1\C=c2ccccc2=CC1=O | 90.2% |
| O=c1ccc2ccc(OCCN3CCCCC3)cc2o1 | 100% |
| CCOC(=O)c1c(C)nc2ccccc2c1/C=C/c1ccc(F)cc1 | 73.6% |
| O=C(c1cccc(N2CCOCC2)n1)c1c[nH]c2ccccc12 | 117% |
| COc1ccc(NC(=O)c2ccc(Nc3ncnc4c3cnn4-c3cccc(F)c3)cc2)cc1 | 104% |
| O=S(O)c1cc(Cl)cc(Cl)c1OCc1ccccc1 | 107% |
| O=C1OCC2=C1C(c1ccccc1)c1cc3c(cc1N2CCO)OCCO3 (stereo not given) | 14.1% |
| CCN(CC)C(=O)CC1=C(C)/C(=C/c2[nH]c(-c3ccc[nH]3)cc2OC)N=C1C | 21.4% |
| O=C(c1ccc(Br)cc1)C(Br)C(c1ccc(Cl)cc1)C(c1ccccc1)[N+](=O)[O-] (stereo not given) | 105% |
| O=[N+]([O-])c1c(O)c(Cl)cc(Cl)c1Cl | 106% |
| CCCc1cc(=O)oc2c(C(=O)CC(C)C)c(O)c(CC=C(C)C)c(O)c12 | 1.17% (active) |
| CS(=O)(=O)Nc1cc(-c2ccc3ncnc(Nc4ccc5c(cnn5Cc5ccncc5)c4)c3c2)cnc1Cl | 16.1% |
